Results on 16 compounds are retold here after PubChem BioAssay (EPA / NIEHS).

Values joined by “and” are separate entries in the source; they are usually repeats but may differ in a detail not shown here. Equal values may be shown once. Records with an inconclusive call do not appear. Some compounds were tested as several samples or in several runs, with calls that do not always agree. Active and inactive are the calls of the source. How the source made its calls: active means hit-call score of the fitted dose curve at least 0.9, where 1 is the maximum; inconclusive means response in the unintended direction; inactive means score below 0.9.

The AC50 is the midpoint of the concentration-response curve, whichever way the signal moves.

Assay [1] in a line: ACEA_ER_AUC_viability: ACEA Biosciences xCELLigence Real-Time Cell Analysis on Estrogen Receptor Agonism for Viability (AID 2283782).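 Further: continuous compound exposure with impedance area under curve over 80 h; hit means loss of impedance signal meaning reduced cell growth or viability.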 The procedure, abridged:
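T-47D human breast cells in phenol red-free RPMI1640 with 10% charcoal-stripped FBS were dosed with an 8-point 1:4 dilution series from 100 uM top final concentration, in duplicate. Impedance-based growth was followed for 80 h; AUC analysed versus DMSO.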

Assay [2] in a line: STM_H9_NormalizedViability: Cytotoxicity Assessment at 120 hours in the Stemina devTOX quickPredict H9 human embryonic stem cell (hESC)-based Assay (AID 2283784). The procedure, abridged:
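Chemicals are tested blinded on H9 human embryonic stem cells in the pluripotent state, with medium exchanged daily. After background correction, fluorescence from CellTiter-Fluor is scaled against 0.1% DMSO wells, and decreases are scored.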

For assay [3], the target named is AR (gene 367) (UniProt P10275). Briefly: ACEA_AR_agonist_80hr: ACEA Biosciences xCELLigence Real-Time Cell Analysis on Androgen Receptor Agonism for Proliferation (AID 2283783).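 Further: hits increase impedance growth signal above DMSO baseline.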 The gist of the method:
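22Rv1 human prostate cancer cells were seeded after preconditioning in assay medium and monitored overnight, then dosed in an eight-point 1:4 dilution series from 100 uM (≤0.5% DMSO). Impedance-based growth was read at 80 h, gain-of-signal versus DMSO.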

The target of assay [4] is AR (gene 367) (UniProt P10275). Briefly: ACEA_AR_antagonist_80hr: ACEA Biosciences xCELLigence Real-Time Cell Analysis on Androgen Receptor Antagonism for Proliferation (AID 2283787).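 Further: hits lower the impedance growth signal relative to DMSO.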 The gist of the method:
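Impedance readout (RT-CES), 80 h post-dose; loss-of-signal vs DMSO baseline. 22Rv1 cells in assay medium. Compounds: 8-pt 1:4 series, max 100 uM final, up to 0.5% DMSO; n = 2.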

AR (gene 367), sequence (P10275 whole entry, looked up): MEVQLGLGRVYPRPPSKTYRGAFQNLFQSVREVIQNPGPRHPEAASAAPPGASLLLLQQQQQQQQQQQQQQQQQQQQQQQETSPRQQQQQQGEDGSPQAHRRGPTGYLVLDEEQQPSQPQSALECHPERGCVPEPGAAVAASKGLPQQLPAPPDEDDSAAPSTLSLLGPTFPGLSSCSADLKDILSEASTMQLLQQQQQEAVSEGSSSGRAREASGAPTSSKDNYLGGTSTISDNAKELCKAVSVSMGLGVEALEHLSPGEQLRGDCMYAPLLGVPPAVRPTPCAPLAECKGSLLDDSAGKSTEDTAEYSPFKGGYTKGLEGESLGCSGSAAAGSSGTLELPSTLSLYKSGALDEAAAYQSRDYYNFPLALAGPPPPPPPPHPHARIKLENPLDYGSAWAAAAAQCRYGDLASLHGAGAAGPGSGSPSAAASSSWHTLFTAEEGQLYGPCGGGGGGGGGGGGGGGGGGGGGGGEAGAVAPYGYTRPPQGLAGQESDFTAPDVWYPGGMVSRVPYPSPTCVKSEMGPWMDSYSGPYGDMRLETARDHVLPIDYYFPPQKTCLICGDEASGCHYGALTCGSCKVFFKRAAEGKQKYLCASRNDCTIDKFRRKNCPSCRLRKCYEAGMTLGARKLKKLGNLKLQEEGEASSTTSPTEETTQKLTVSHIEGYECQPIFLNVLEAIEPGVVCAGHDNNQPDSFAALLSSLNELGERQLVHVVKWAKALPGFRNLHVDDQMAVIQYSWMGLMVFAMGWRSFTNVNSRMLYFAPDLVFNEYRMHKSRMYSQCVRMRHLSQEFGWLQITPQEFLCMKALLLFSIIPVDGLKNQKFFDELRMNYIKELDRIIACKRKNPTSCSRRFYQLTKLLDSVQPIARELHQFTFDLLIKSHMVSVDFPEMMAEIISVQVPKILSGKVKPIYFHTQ

As to `O=C(O)C(F)(F)OC(F)(F)C(F)(F)OC(F)(F)C(F)(F)OC(F)(F)C(F)(F)C(F)(F)C(F)(F)F`, in assay [1], the AC50 is 119 µM (active).
On the same count and under the same terms, in the case of `O=C1c2ccc(O)c(O)c2C(=O)c2c(O)ccc(O)c21` it was 6.67 µM (active); in that of `CCCCCCCCC1CCC(=O)O1` (stereo unspecified), 67.5 µM (active).
In the case of `c1ccc2c(c1)CCC2`, the call in assay [1] was inactive.
Same read-out and setting: in the case of `CC1CNCC(C)O1` (stereo unspecified) it was “inactive”.
Consider `N=C(N)c1ccc(OCCCCCOc2ccc(C(=N)N)cc2)cc1`, for which the concentration at half-maximal activity (AC50) in assay [1] is 63.5 µM (active).
As to `CCCCCC(C)OC(=O)COc1ccc(Cl)c2cccnc12` (stereo unspecified), the result in assay [1] was inactive.
Still for that read-out and setting: in the case of `C=CC(C)(CCC=C(C)C)OC(C)=O` (stereo unspecified) it was “inactive”.
In the case of `Cn1sccc1=O`, the half-maximal activity concentration (AC50) in assay [1] is 40.2 µM (active). The result in assay [2] was inactive.
Turning to `O=C1OC2(c3ccccc31)c1cc(I)c(O)c(I)c1Oc1c2cc(I)c(O)c1I`, in assay [1], the AC50 was 18.5 µM (active) and the call was inactive.
With `c1cc[nH]c1`, the AC50 in assay [1] was 50 µM (active).
For `CCCCCCCCCCCC[N+](C)(C)Cc1ccccc1`, the AC50 in assay [1] is 3.05 µM (active) and 5.69 µM (active).
For the compound `O=C(c1ccccc1)c1ccccc1`, the call in assay [3], in assay [2] and in assay [4] was inactive.
As to `CC(C)(C)c1ccc(O)c(O)c1`, the AC50 in assay [1] was 23.4 µM (active); in assay [2], 86.5 µM (active).
In the case of `CC1=NN(c2ccccc2)C(=O)C1`, the call in assay [1] was inactive.
As for `CCCCCCCCCCCCCCC`, the compound was classed as inactive in assay [1].
